Experimental data published in PubChem BioAssay (NCI).
This is part of a sample that, as a whole, favours compounds with a hit. Of some 83,000 tested, about 20% had one in any assay.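 In brief: 96-well plates, 48 h treatment, single concentration, percent growth endpoint.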 Activity calls are given as the source filed them. Rule for the calls: active = growth percent below 10; inactive = the rest.

Columns and labels:
Test in all cases: NCI-60 one-dose screen, 48 h (100 = growth as untreated, 0 = no growth, -100 = all killed)
Settings in all cases: 10 µM unless noted
[1] = test system: NCI-H23 lung
[2] = test system: NCI-H226 lung
[3] = test system: HOP-62 NSCLC
[4] = test system: NCI-H460 lung
[5] = test system: HOP-92 NSCLC
[6] = test system: NCI-H522 lung
[7] = test system: A549/ATCC NSCLC
[8] = test system: 786-0 renal
[9] = test system: COLO 205 colon
[10] = test system: DU-145 prostate
[11] = test system: K-562 leukemia
[12] = test system: MALME-3M melanoma
[13] = test system: MDA-MB-231 breast
[14] = test system: RXF 393 renal
[15] = test system: SF-268 CNS
[16] = test system: SF-295 CNS
[17] = test system: SF-539 CNS
[18] = test system: UACC-257 melanoma
[19] = test system: M14 melanoma
[20] = test system: NCI-H322M lung

Measured: growth

CCSc1oc(-c2ccccc2)nc1[P+](c1ccccc1)(c1ccccc1)c1ccccc1
inactive: [8] 13.4% | [10] 11.1% | [15] 14.1% | [17] 14.6%
active: [1] -11.8% | [2] -2.47% | [3] 0.275% | [4] 0.695% | [5] -27.9% | [6] -20.3% | [7] 9.29% | [9] -45.5% | [11] 7.15% | [12] -25% | [13] -12.8% | [14] 0.296% | [16] -4.41% | [18] 7.79% | [19] 7.57%

C#Cc1c2c(c(OC)c3c1OCO3)[C@H]([C@H]1OC(=O)c3c1ccc(OC)c3OC)N(C)CC2
inactive: [1] 86% | [2] 98% | [3] 71.8% | [4] 96% | [5] 91.2% | [6] 60.3% | [7] 65.5% | [8] 95.4% | [9] 79.7% | [10] 95.1% | [11] 31.2% | [12] 69.9% | [13] 87.5% | [14] 92.3% | [15] 90.4% | [16] 77.7% | [17] 96.3% | [18] 82.8% | [19] 71.4%

O=C(CSc1nc2ccc([N+](=O)[O-])cc2[nH]1)Nc1ccc([N+](=O)[O-])cc1
active: [1] 0.139% | [2] 6.55% | [5] -26.8% | [6] -3.09% | [12] 1.83% | [18] 9.35%
inactive: [3] 36.2% | [4] 15.4% | [7] 24.4% | [8] 24.1% | [9] 21.4% | [10] 31.6% | [11] 14.3% | [13] 33.3% | [14] 29% | [15] 27% | [16] 21.2% | [17] 41.5% | [19] 24.5%

CCOC(=O)c1c2c(n3cccc(F)c13)C(=O)c1ncccc1C2=O
active: [1] -0.249% | [2] -6.38% | [3] -37.4% | [4] -22.1% | [6] 1.44% | [7] -9.79% | [8] -17.3% | [9] 7.04% | [10] 3.34% | [11] 9.2% | [14] 1.36% | [16] 3.24% | [17] -9.12% | [19] -33.1%
inactive: [5] 38.5% | [12] 25.6% | [13] 38.2% | [15] 20.9% | [18] 12.7%

CC(C)=CC(=O)OCC(=O)O[C@@H]1C[C@]2(C(C)C)O[C@@]1(C)[C@@H]1CC[C@@H](C)[C@H]1[C@@H]2OC(=O)/C=C/c1ccccc1
active: [14] 1.65%
inactive: [1] 76% | [2] 55.5% | [3] 96.7% | [4] 93.5% | [5] 61% | [6] 70.4% | [7] 83.4% | [8] 66% | [9] 106% | [10] 96.8% | [11] 60.7% | [12] 99.8% | [13] 90.9% | [15] 62.3% | [16] 95.4% | [17] 104% | [18] 86.8% | [19] 88.1%

CCCNc1nc2ccccc2c2c1S(=O)(=O)c1ccc(Cl)cc1C2=O
inactive: [1] 24.7% | [2] 34.7% | [7] 19.6% | [8] 13.9% | [10] 19.4% | [12] 21.9% | [14] 12% | [15] 20.4% | [16] 15.8% | [18] 17.8%
active: [3] 9.66% | [4] 5.29% | [5] -27.2% | [6] -81.3% | [9] -9.19% | [11] 8.48% | [13] -0.717% | [17] 6.35% | [19] 5.71%

O=C(O)CCN1C(=O)/C(=C/C(Cl)=C/c2ccccc2)SC1=S
active: [8] 9.92% | [14] -10.2%
inactive: [1] 21.3% | [2] 23.6% | [3] 53.9% | [4] 16.6% | [5] 53.7% | [6] 10.6% | [7] 44.8% | [9] 13% | [10] 22.2% | [11] 14.5% | [12] 36.1% | [13] 49.9% | [15] 26.5% | [16] 51.5% | [17] 10.2% | [18] 33.3% | [19] 10.3%

C=CCn1c(C)nc2ccc(Nc3nc(Nc4ccc5nc(C)n(CC=C)c5c4)c4ccccc4n3)cc21
inactive: [1] 32.8% | [2] 67.4% | [5] 43.2%
active: [20] -13.4% | [3] -61.5% | [4] -69.5% | [6] -90.7% | [7] -83.1% | [8] -93.8% | [10] -67.6% | [11] -43.5% | [12] -78.9% | [13] -78.8% | [14] -80.7% | [15] -32.4% | [16] -67.5% | [17] -93.8% | [18] -87.6% | [19] -88.4%
